Laboratory results from PubChem BioAssay AID1159580 (chemical genetic matrix, 2015).
The whole screen tested about 5,500 compounds, of which about 2,000 (36%) were called active. Inconclusive results (about 18%) are left out. Cut-off read from the data, not from the text of the source: active = normalized growth mostly below about 0.91 (no sharp cut-off); inconclusive = no clear call, values can overlap the other calls; inactive = mostly above about 0.92. The list shows a part of the results.

Assay: chemical genetic growth profiling, strain panel (AID 1159580);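 note: tested at 20 µM; growth read once vehicle control cultures reached saturation at 30 °C; 1 = growth at the plate median or of vehicle wells; lower values mean less growth of the strain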
Details: growth OD

Measured: normalized growth

CCOC(=O)c1c(Nc2ccccc2)sc([N+](=O)[O-])c1N
inactive: S. cerevisiae deletion strains, locus YAL013W, strain DEP1, hits give low values 0.941 | S. cerevisiae deletion strains, locus YBR229C, strain ROT2, hits give low values 1.01 | S. cerevisiae deletion strains, locus YDL101C, strain DUN1, hits give low values 1.02 | S. cerevisiae deletion strains, locus YDR150W, strain NUM1, hits give low values 0.969 | S. cerevisiae deletion strains, locus YEL061C, strain CIN8, hits give low values 0.985 | S. cerevisiae deletion strains, locus YGR078C, strain PAC10, hits give low values 0.985 | S. cerevisiae deletion strains, locus YHR030C, strain SLT2, hits give low values 0.743 | S. cerevisiae deletion strains, locus YHR087W, strain rtc3, hits give low values 0.98 | S. cerevisiae deletion strains, locus YJR043C, strain POL32, hits give low values 0.956 | S. cerevisiae deletion strains, locus YJR075W, strain HOC1, hits give low values 0.949 | S. cerevisiae deletion strains, locus YKL190W, strain CNB1, hits give low values 0.977 | S. cerevisiae deletion strains, locus YLR039C, strain RIC1, hits give low values 0.964 | S. cerevisiae deletion strains, locus YLR058C, strain SHM2 (second series), hits give low values 1 | S. cerevisiae deletion strains, locus YLR262C, strain YPT6, hits give low values 0.965 | S. cerevisiae deletion strains, locus YML094W, strain GIM5, hits give low values 0.961 | S. cerevisiae deletion strains, locus YMR219W, strain ESC1, hits give low values 0.998 | S. cerevisiae deletion strains, locus YMR263W, strain SAP30, hits give low values 0.931 | S. cerevisiae deletion strains, locus YNL153C, strain GIM3, hits give low values 0.986 | S. cerevisiae deletion strains, locus YNL298W, strain CLA4 (second series), hits give low values 0.917 | S. cerevisiae deletion strains, locus YNL322C, strain KRE1, hits give low values 0.985 | S. cerevisiae deletion strains, locus YNR030W, strain Alg12, hits give low values 0.952 | S. cerevisiae deletion strains, locus YPL055C, strain LGE1, hits give low values 0.846 | S. cerevisiae deletion strains, locus YPR135W, strain CTF4, hits give low values 0.783 | S. cerevisiae strains, strain wild type, hits give low values 0.977
active: S. cerevisiae deletion strains, locus YLR085C, strain ARP6, hits give low values 0.762 | S. cerevisiae deletion strains, locus YMR307W, strain GAS1, hits give low values 0.66 | S. cerevisiae deletion strains, locus YPL241C, strain CIN2, hits give low values 0.849
